Source: PubChem (National Center for Advancing Translational Sciences (NCATS))
D1 agonist – activates the human D1 dopamine receptor | HEK293 T-REx D1 cells, calcium flux, agonist mode | P21728 | activation, % at 2 µM | AID 504660 | 360,000 tested, 1% active; also: 0% is about no effect
Target sequence (P21728 whole entry, looked up): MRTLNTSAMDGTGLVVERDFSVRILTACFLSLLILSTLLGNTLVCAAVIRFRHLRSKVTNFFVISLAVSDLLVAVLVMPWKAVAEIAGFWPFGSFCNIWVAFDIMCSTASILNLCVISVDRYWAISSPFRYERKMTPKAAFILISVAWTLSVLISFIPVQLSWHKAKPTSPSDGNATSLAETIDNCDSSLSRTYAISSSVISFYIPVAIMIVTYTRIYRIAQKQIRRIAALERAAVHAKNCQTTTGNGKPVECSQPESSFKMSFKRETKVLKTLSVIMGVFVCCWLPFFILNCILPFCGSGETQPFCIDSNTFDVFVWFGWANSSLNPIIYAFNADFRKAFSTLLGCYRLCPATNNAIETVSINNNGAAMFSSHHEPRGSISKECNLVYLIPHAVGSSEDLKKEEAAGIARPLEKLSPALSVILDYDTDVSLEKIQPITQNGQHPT
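Tetracycline-induced HEK293 TREx D1 cells, force-coupled to calcium signalling, were dye-loaded with a no-wash calcium kit. Compound was pin-added after a 10 s baseline. Fluorescence was read kinetically at 1 cycle/s for 180 s, with calcium rises flagged as agonism.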
USP1 inh – inhibitors of human USP1/UAF1 deubiquitinase; 390,000 tested, 0.23% active; recombinant USP1/UAF1, Ub-Rhodamine cleavage fluorescence; O94782; Potency, µM (doses to about 57.1 µM), for inactives: top-dose activity change, negative = inhibition, most hits filed as inhibitors; active = well fitted inhibition curve with a large enough effect; inconclusive = small, poorly fitted or top-dose-only effect; inactive = no such curve, though single readings can be large or run the other way; also: potency is read from the fitted curve at half-maximal effect; % is scaled to controls: 0 for no effect and ±100 for the full control effect; nearly all actives have a fitted effect of over 60% in size
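USP1/UAF1 complex (1 nM) preincubated 15 min at room temperature with compound, then Ub-Rho substrate (150 nM final) added. Kinetic fluorescence at 480/540 nm over 6 reads at 60 s intervals; 50 mM HEPES pH 7.8, 0.5 mM EDTA, 0.1 mg/ml BSA, 1 mM TCEP, 0.01% Tween-20.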
D1 antagonist – antagonists of human D1 dopamine receptor. P21728. HEK293 TREx D1 cells, calcium flux, dopamine EC80; hits give low values. activity change, negative = inhibition, % at 10 µM. 360,000 tested, 3.2% active. AID 504652; in the data active = activity change below about -30%; also: % is scaled to controls: 0 for no effect and ±100 for the full control effect
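Antagonism measured as reduced calcium response to an EC80 dopamine addition following 180 s compound pre-read; cells were inducible HEK293 Trex D1 plated overnight at 30 C, read kinetically at 1 cycle/sec.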
D1 PAM – enhances dopamine response at the human D1 receptor | P21728 | HEK293 TREx D1 cells, calcium flux, dopamine EC20 potentiation | potentiation, % at 10 µM | 360,000 tested, 0.036% active | AID 504651; in the data active = potentiation above about 30%; also: 0% is about no effect
TRHR agonist – activates the human TRH receptor | P34981 | TRHR cells, calcium flux fluo-8, FDSS agonist mode | activation, % at 2 µM | 360,000 tested, 0.18% active; also: 0% is about no effect
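Agonist-mode FDSS calcium read (Ex 480/Em 530, 1 s cycles) in 1536-well TRHR cells with fluo-8 dye, after 10-cycle baseline and 23 nL compound addition; TRH at EC20 (10 nM final) added afterwards for the enhancer phase.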
TRHR PAM – allosteric enhancers of human TRH receptor; P34981; TRHR cells, fluo-8 calcium fluorescence, EC20 TRH enhancement; enhancement, % at 2 µM; 360,000 tested, 0.66% active; AID 493056; in the data active = enhancement above about 30%; also: 0% is about no effect
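TRHR-expressing cells loaded with fluo-8 calcium dye were read kinetically (ex 480/em 530) during compound addition, then stimulated with an EC20 of TRH (10 nM final). Enhancement of the Gq-mediated intracellular calcium response was scored.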
Starred values were filed as active, the others as inactive; ? = inconclusive; / = no result given; ! = repeats disagree. An excerpt weighted towards active compounds, which were near 4.4% of everything screened. Rule as the data show it, unless noted: active = activation above about 30%; inactive = the rest.

SMILES	D1 agonist	USP1 inh	D1 antagonist	D1 PAM	TRHR agonist	TRHR PAM
CCCOc1ccc(C(=O)Nc2ccc(NC(=O)c3ccccc3)c(Br)c2)cc1	2	?	-12	-3	2	-1
CCOC(=O)C1=C(C)NC(C)=C(C(=O)OCC)C1C(=O)O	1	-22%	1	-7	0	-3
Cc1cc(=O)n(Cc2cccc(Cl)c2)c2c1c(C)nn2-c1ccccc1	3	10%	-11	-3	0	5
CC1CCCCC12NC(=O)N(CC(=O)Nc1cccc(S(=O)(=O)N3CCCCC3)c1)C2=O (centres undefined)	2	-7%	-53*	1	0	0
O=C(C1CCCN(S(=O)(=O)c2cccc3cccnc23)C1)N1CCN(c2ccc(F)cc2)CC1 (centres undefined)	1	-9%	-36*	-3	-1	-2
Cc1cc(=O)n(Cc2ccccc2Cl)c2c1c(C)nn2-c1ccccc1	6	-3%	9	-4	1	1
CC1CCc2onc(C(=O)N3CCN(c4ccccc4)CC3)c2C1 (centres undefined)	4	-14%	1	2	0	-5
COC(=O)CCC(=O)OC1(C)C(=O)C2=CN(CC3CC3)C(c3ccc(OC)cc3)=CC2=C(Br)C1=O (centres undefined)	2	32µM*	1	3	1	-6
Cc1cccn2c(=O)cc(COc3cccc(NC(=O)Nc4cccc(Cl)c4)c3)nc12	1	?	-59*	-2	0	-1
N#Cc1c(N)nc2c3c(sc(=N)c2c1N)NC(=O)CC3c1ccccc1 (centres undefined)	-1	-27%	-35*	-3	-1	-4
Cc1ccc(CCNC(=O)CCS(=O)(=O)c2cc3c(cc2Cl)NC(=O)CO3)cc1	1	-20%	4	0	0	2
CS(=O)(=O)Nc1ccc(C2=NN(C(=O)c3ccccc3)C(c3cccs3)C2)cc1 (centres undefined)	-1	-6%	-34*	-9	0	-2
COc1ccccc1CNC(=O)C1CCN(S(=O)(=O)c2ccc3c(ccn3C)c2)CC1	6	-24%	-5	-4	0	-6
C#Cc1nc(Nc2cccc(Cl)c2)nc(NC2CCCC2)n1	2	/	-20	0	-1	-1
CCOc1ccc(-c2c(C(=O)N/N=C/c3ccsc3)nnn2-c2nonc2N)cc1	38*	-13%	33	2	0	7
COc1ccccc1NC(=O)Cc1ccc(-c2ccccc2)cc1	6	-22%	-39*	-6	1	-2
O=C(O)/C=C/C(=O)Nc1ccc(Oc2ccc(NC(=O)/C=C/C(=O)O)cc2)cc1	1	/	2	-4	0	17
COc1ccc(OC(C)c2nc3ccccc3[nH]2)cc1 (centres undefined)	0	?	-33*	8	-1	2
Cc1oc(-c2cccc(Cl)c2)nc1Cn1c(SCc2ccc(F)cc2)nc2cccnc21	7	?	11	2	1	8
COc1cccc(Nc2cc(C)c3ccccc3n2)c1	0	?	4	-4	0	11
Cc1ccc(NC(=O)Cn2c(=O)n(Cc3ccco3)c(=O)c3sc4ccccc4c32)cc1C	7	-24%	-6	-1	-2	-1
Cc1cc(C)c2sc(NC(=O)c3ccc(S(=O)(=O)N4CCOCC4)cc3)nc2c1	0	-16%	-10	4	0	4
COc1ccc(-n2nnnc2SCC(=O)NCCc2ccccc2)cc1	-1	-24%	6	-5	-1	9
CC(=O)Nc1ccc(S(=O)(=O)N(CCCN2CCOCC2)Cc2cccs2)cc1	3	0%	4	-6	-2	1
COc1ccc(-c2cc(=O)c3cc(O)ccc3o2)cc1	-2	7%	-34*	-2	-1	1
SMILES	D1 agonist	USP1 inh	D1 antagonist	D1 PAM	TRHR agonist	TRHR PAM
O=C(Nc1cc(S(=O)(=O)N2CCOCC2)ccc1Cl)c1cc2ccccc2o1	3	-1%	-48*	-6	0	2
CCCCNC(=O)c1ccc2c(=O)n(Cc3ccc(OC)cc3)c(=O)[nH]c2c1	2	-26%	8	-1	0	2
N#Cc1nc(Nc2cccc(Br)c2)nc(NC2CCCC2)n1	7	/	-14	-4	-1	-4
O=C(c1ccccc1F)N1CCN(C2CCC(c3ccccc3)CC2)CC1 (centres undefined)	0	-21%	-26	-3	-1	2
CC(C)c1ccc2[nH]c(O)c(N=NC(=S)NCCc3ccccc3)c2c1	6	-7%	14	-1	-1	2
CCOc1ccc(CC(=O)C2C(=O)CCCC2=O)cc1OCC	5	3%	-42*	-3	0	-5
Cc1cc(C(F)F)n2nc(C(=O)Nc3cccc(C(F)(F)F)c3)nc2n1	-1	-18%	-40*	-5	0	2
CCN(CC)CCCNC(=S)N1CCN(c2nc(-c3ccc(F)cc3)cs2)CC1	43*	-19%	-46*	-13	-1	-3
CC1(C)CC(O)C(C)(C)N1O (centres undefined)	37*	-7%	168	0	0	-5
C=CCNCCCCOc1cccc(Br)c1	32*	-8%	-4	-1	-1	-1
CC(NCCC(c1ccccc1)c1ccccc1)c1ccccc1 (centres undefined)	60*	-30%	17	7	4	-2
COC(=O)NCC(C)OC(=O)Nc1ccc(Cl)cc1 (centres undefined)	1	-13%	2	1	0	-2
CCOC(=O)c1ccc(NC(=O)c2cc3c(n(-c4ccc(C)cc4)c2=O)CC(C)(C)CC3=O)cc1	1	1%	1	-1	-1	-12
Cc1cc(/C=C(\C#N)C(N)=O)c(C)n1-c1ccc(N2CCOCC2)c([N+](=O)[O-])c1	12	-3%	-32*	-10	0	5
Cn1c(C(=O)NN)cc2cc(Oc3ccccc3)ccc21	5	-21%	-46*	-5	0	-1
Cc1cc2c(s1)c1cnn(Cc3ccc(C(F)(F)F)cc3F)c(=O)c1n2C	4	/	-4	2	1	2
Cc1ccc(NC(=O)C(C)OC(=O)Cc2c[nH]c3ccccc23)cc1 (centres undefined)	-1	-13%	-56*	-2	-1	-8
Cc1ccccc1-c1noc(CSc2nnc(Cc3ccccc3)n2-c2ccc(F)cc2)n1	27	-17%	10	0	3	25
COc1ccc(C(=O)Oc2c(Sc3ccc(C)cc3)c(C)nn2C(C)(C)C)c(OC)c1	6	-1%	0	0	1	-8
O=C(NCc1ccc(OC(F)(F)F)cc1)c1cccc2c1C(=O)c1ccc(N3CCCCC3)cc1S2(=O)=O	/	25µM*	/	/	/	/
CCOc1ccccc1CN1C(=O)c2ccccc2C1C(=O)NC1CCCCCC1 (centres undefined)	-1	?	-5	1	-1	-5
CCCc1ccc(OC(C)c2nc(-c3ccc(-n4cccc4)cc3)no2)cc1 (centres undefined)	7	-7%	0	-2	3	36*
